The panel holds about 83,000 compounds, 20% with a hit somewhere; the sample as a whole holds those more often.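 Percent growth is the endpoint: 0 to 100 indicates growth inhibition (40 means 60% inhibition), 0 means no net growth, and negative values indicate cell death.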 Unmarked numbers belong to inactive results. The source made the active and inactive calls. The calls were made as follows: active = growth percent below 10; inactive = the rest.

The assay has as its system NCI-H226 lung. As to the kind of experiment: NCI-60 one-dose screen, 48 h (100 = growth as untreated, 0 = no growth, -100 = all killed). Conditions: 10 µM.
Take `Clc1cc2c(c(CSc3nc4ccccc4n4cccc34)c1)OCOC2`: the growth is 134%. As for `O=C1NC(=O)c2ncccc21`, the figure is 96.3%; as for `NC1=NC(=O)C(c2ccccc2)(c2ccccc2)S1`, 103%.

On to `Cn1c([N+](=O)[O-])cnc1/C=C1\Oc2cc(Cl)ccc2C1=O`, for which the growth was 59.5%. As for `c1ccc(C(NC2CC3CCC2C3)c2ccccc2)cc1` (centres undefined), the figure is 85.8%; as for `COc1cc(/C=C2\Oc3cc(OCC(=O)c4ccccc4)ccc3C2=O)cc(OC)c1OC`, 104%; as for `CC1(C)Cc2c(sc3ncn4nc(-c5ccc(O)cc5)nc4c23)CO1`, 57.9%. In the case of `O=C(N/N=C/c1cc2ccccc2c2ccccc12)c1cc(O)c(O)c(O)c1`, the growth was 95.6%.

For `CCOC(=O)c1ccoc1`, the growth is 101%. With `O=[P@@]1(c2ccccc2)O[C@H](COCc2ccccc2)[C@@H](OCc2ccccc2)[C@H](OCc2ccccc2)[C@H]1O`, the growth is 59%. For the molecule `CN(C)CCN1C(=O)c2cccc3c(-c4ccc5ncn(C6CCCCC6)c5c4)ccc(c23)C1=O`, the growth was 25.1%. For the molecule `CN(C)c1ccc(N=C2C=CC(=O)c3ccccc32)cc1`, the growth is 91.7%.

For `CC(=O)CSC(C)=O`, the growth was 99%.

Take `COc1ccc(Nc2ccnc(NCCNc3ccnc4cc(Cl)ccc34)n2)cc1`: the growth is 49.7%. Regarding `N=C(N)c1ccc(-c2ccc(-c3cccs3)s2)cc1`, the growth was 82.3%. In the case of `CC(C)(Cl)CCC1=C(Cl)C(=O)c2ccccc2C1=O`, the growth was 62.8%. As to `CCOCCOCCOCCOCCOCCOCCOCCOCCOCCO` (tested in a mixture with another compound), the growth was 28.2%.

Consider `CCCCCCCCCCCCCC[n+]1ccc(C(N)=O)cc1`, for which the growth is -7.94% (active). Turning to `COc1ccc(-c2nc(-c3nc4ccc(OC)cc4[nH]3)cc3c2[nH]c2ccccc23)cc1`, the growth is 65.3%. `COc1ccc(Oc2nc(NC3CCCC3)nc(Sc3ccc(OC)cc3)n2)cc1`: the growth was 67.4%. Turning to `COc1cc2cc3c(nc2cc1OC)CCN3Cc1ccc(NC(=O)Nc2cc(C(F)(F)F)cc(C(F)(F)F)c2)cc1`, the growth is 92.6%. As to `CCCCCC(=O)c1ccc(OCCCN2CCN(C(=O)OCC)CC2)cc1`, the growth is 73%. Consider `COc1ccc(-c2cc(/C=C/C(=O)c3cc(OC)c(OC)c(OC)c3)[nH]n2)cc1OC`, for which the growth is 63%. On to `COc1cccc(-c2cc(-c3cccc(NS(C)(=O)=O)c3)nc(N)c2C#N)c1O`, for which the growth was 74.5%.

(Values after PubChem BioAssay (NCI).)
